# Shown are actives, neighbours in structure and some others; about 21% of the full set was active somewhere.
# FBPA Giardia inh: blocks Giardia fructose-bisphosphate aldolase activity. AID 2451. actives 0.71% (n = 290,000). purified Giardia FBPA. Potency, µM (highest dose often 59.6 µM), without a hit: at the highest dose activity, negative = inhibition, hits mostly inhibitors; note: potency is the fitted concentration of half-maximal effect; % is set by controls: 0 for no effect and ±100 for the full control effect; nearly all actives have a fitted effect of over 55% in size
# Target sequence (A8B2U2 whole entry, looked up): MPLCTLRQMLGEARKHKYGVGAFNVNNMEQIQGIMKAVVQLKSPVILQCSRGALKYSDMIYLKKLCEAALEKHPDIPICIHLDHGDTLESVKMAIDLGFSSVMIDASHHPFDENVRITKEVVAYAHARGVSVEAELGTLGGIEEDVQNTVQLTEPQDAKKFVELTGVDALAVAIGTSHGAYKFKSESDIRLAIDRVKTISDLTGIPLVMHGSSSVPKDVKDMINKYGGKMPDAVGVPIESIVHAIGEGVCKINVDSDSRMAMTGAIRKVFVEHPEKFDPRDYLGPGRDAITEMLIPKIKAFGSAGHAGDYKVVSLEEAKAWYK
#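 Giardia FBPA (40 nM reagent) was preincubated 10 min at RT with compound (up to 57.5 uM final), then substrate plus GAPDH/TPI/NAD/arsenate coupling system with diaphorase/resazurin was added; resorufin fluorescence (525/598 nm) was read after 20 min.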
# NS1 inh: influenza NS1 inhibition; AID 2326; Potency, µM (highest dose often 46.1 µM), without a hit: at the highest dose activity, positive = more growth; actives 0.4% (n = 270,000); calls by dose curve; note: potency is the fitted concentration of half-maximal effect; actives are rising curves; nearly all actives have a fitted effect of over 50% in size
#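 Compounds were scored for reversing the slow growth caused by influenza A NS1 in S. cerevisiae, measured by optical density at 600 nm. Assay medium contained 2% galactose at pH 6.0; NS1-free yeast of the same strain were the positive control.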
# Pf growth 96h: inhibits malaria parasite growth, 96 h; actives 6.9% (n = 320,000); Potency, µM (doses to about 28.7 µM), inactives show top-dose activity change, negative = inhibition, actives largely listed as inhibitors; P. falciparum luciferase reporter growth, 96 h; note: potency is the fitted concentration of half-maximal effect; % is set by controls: 0 for no effect and ±100 for the full control effect
#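 Two parasite generations (96 h, 37 C, 5% CO2) of compound exposure in infected erythrocytes (0.05% parasitemia, 2% hematocrit). Luciferase-reporter P. falciparum; decreased luminescence indicates inhibited growth, aimed at apicoplast-acting delayed death.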
# Shiga toxin inh: blocks Shiga toxin action in Vero cells. Vero cells, Shiga toxin protein synthesis inhibition reporter. inhibition, % at 38.7 µM. actives 9.2% (n = 290,000); in the data active = inhibition mostly above about 28%, no sharp cut-off; inactive = mostly below about 43%; note: 0% is about no effect
# Pf growth 48h: P. falciparum growth inhibition at 48 hours (one generation); P. falciparum luciferase growth in erythrocytes, 48 h; Potency, µM (doses to about 28.7 µM), for inactives: top-dose activity change, negative = inhibition, most hits filed as inhibitors; actives 5.9% (n = 310,000); AID 504832; note: potency is the fitted concentration of half-maximal effect; % is set by controls: 0 for no effect and ±100 for the full control effect
#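 Growth was read as firefly luciferase luminescence after a 48 h, 37 C, 5% CO2 exposure of compounds to reporter-bearing P. falciparum cultures (0.1% parasitemia, 2% hematocrit final) in Albumax-supplemented RPMI 1640.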
# CHX counter: affects cycloheximide protein synthesis inhibition readout, counter-screen; actives 12% (n = 300,000); max response, %; cell reporter, cycloheximide protein synthesis inhibition counterscreen; AID 2314; in the data active = max response mostly above about 13%, no sharp cut-off; inactive = mostly below about 14%; note: read at 38.3 µM for the half of the compounds with a filed dose; 0% is about no effect
# * hit, by the source's call; i = inactive; ? = inconclusive; . = not tested or not shown. Unless noted, calls come from the whole dose curve; as a rule, active = well fitted curve in the direction sought with a large enough effect; inconclusive = small, poorly fitted or top-dose-only effect, or another doubt; inactive = no such curve, though single readings can be large; an effect the other way counts as inactive or inconclusive.
SMILES,FBPA Giardia inh,NS1 inh,Pf growth 96h,Shiga toxin inh,Pf growth 48h,CHX counter
Cc1ccc(-c2nnc(N3CCC(C)CC3)c3ccccc23)cc1C,3.8%,.,?,-10.2,13.1µM*,0.7
O=C(Oc1ccc2ccccc2c1)c1cncc(Br)c1,3.4%,10.3%,53.5%,-13.0,.,2.2
C#CC[N+](C)(C)CC#Cc1ccccc1,-0.4%,3.2%,95.3%,-4.6,1.65µM*,1.2
CCOC(=O)[C@H]1[C@H]2COc3ccc(Br)cc3[C@@H]2N2C(=O)CN(Cc3ccc(OC)cc3)C(=O)[C@@]12C,.,.,?,.,7.38µM*,.
O=C(NCc1ccccn1)c1cc(-c2ccc(Br)cc2)nc2ccccc12,-7.4%,15.2%,-17.2%,-3.7,24.8%,-2.0
O=S(=O)(N1CCCCC1)n1c(Cc2ccccc2)nc2ccccc21,8.4%,-39.7%,.,-3.1,11.7µM*,8.3
COc1ccc(S(=O)(=O)N2CCOC2CNC(=O)C(=O)NCC(C)C)cc1OC (stereo unspecified),.,15.1%,?,-15.3,-3.7%,-1.6
CCCCN(C(=O)CCC(=O)O)C1CC(=O)N(c2ccc(OCCC)cc2)C1=O (stereo unspecified),1.4%,-6.7%,7.7%,-3.5,0.4%,-0.8
CC(C)(C)c1ccc(C(=O)N/N=C2\C3CN4CCN(C3)CC2(c2ccccc2)C4)cc1,6.0%,5.8%,50.9%,-10.8,1.1%,1.2
CCOc1cc(N2CCOCC2)c(OCC)cc1NC(=O)CSc1ncn[nH]1,?,.,?,-6.0,-21.2%,4.1
CCOC(=O)CNC(=O)N1CCCC(CNS(=O)(=O)c2cccs2)C1 (stereo unspecified),5.1%,5.1%,10.4µM*,10.0,9.3%,2.1
CCc1nnc(NC(=O)c2ccc(S(=O)(=O)NCC(C)C)cc2)s1,7.8%,0.8%,1.65µM*,-0.6,8.8%,-1.7
Cc1cccc(C(=O)Nc2cc(=O)n(C)c(=O)n2C)c1,-1.4%,1.2%,82.9%,-13.3,3.0%,-4.5
O=[N+]([O-])c1cccc(/C=N/NC2=NS(=O)(=O)c3ccccc32)c1,-2.0%,.,-1.2%,-2.0,?,1.6

# Assay outcomes (PubChem BioAssay)
